This is part of a sample that, as a whole, favours compounds with a hit. Of some 79,000 tested, about 15% had one in any assay. A number with no mark means an inactive call. No stated cut-off is given here; in the data, active means growth inhibition above about 70%; inactive means the rest. *1 amine or outer side, *2 acyl side, *3 side chain or, on linkers, in order; H or OH if unused. Where a SMILES comes first, the peptide text is derived from it. The star is where a group is joined. γGlu = O=C(O)[CH](CCC(=O)[*:2])N[*:1]; NHOH = ON*
Experiment: NCI Yeast Anticancer Drug Screen. Data for the mec2-1 strain (AID 157)
Conditions: S. cerevisiae mec2-1 strain, at 50.0 µM, stronger effect = higher value
Outline: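 Mutant yeast (mec2-1) grown with compound; growth inhibition relative to vehicle control reported.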

SMILES | growth inhibition [%]
CC(=O)NC(c1ccc(F)cc1)(c1ccc(F)cc1)C(F)(F)F | 11.1
CCC(O)C(C)CO (stereo not drawn) | 5.05
COC(=O)c1cc(C(=O)OC)c(CC(=O)C(=O)Nc2ccc(Cl)c(C(F)(F)F)c2)nc1CC(=O)C(=O)Nc1ccc(Cl)c(C(F)(F)F)c1 | -30.2
CN1C/C(=C\C=C\c2ccccc2)C(=O)/C(=C/C=C/c2ccccc2)C1 | 16.9
O=C(OCC(OC(=O)c1ccccc1)C1CC(C(O)C2CCCCC2)C(=O)O1)c1ccccc1 (stereo not drawn) | 22.1
CC(COc1ccccc1)OC=O (stereo not drawn) | -2.65
NC(CCC(=O)NC(CCC(=O)NO)C(=O)NCC(=O)O)C(=O)O (stereo not drawn) (γGlu-Glu(NHOH)-Gly-OH; configuration not given here) | -3.2
COC(=O)C1=C(C(=O)OC)C2(C(=O)OC)OC1(OC)C(C1(C(=O)OC)C(C(=O)OC)=C1C(=O)OC)=C2C(=O)OC (stereo not drawn) | 14.2
CCN(CC)c1ccc(NC(=S)Nc2cccc(C(F)(F)F)c2)c(C)c1 | 21.6
C/C(=N/O)c1ccc[nH]1 | 9
CC(NC(=O)OC(C)(C)C)C(=O)C(N)=O (stereo not drawn) | 2.7
CCOC(CN1CCCCC1)OCC | -7.6
O=Cc1c(O)nc[nH]c1=O | -27.9
COc1ccc2c(c1)CCC1C2CCC2(C)C(=O)C(n3cnc4c(SC)ncnc43)CC12 (stereo not drawn) | 19.6
CC(C)(O)/C(=N/O)c1ccc(-c2ccccc2)cc1 | -18.3
C=CCN=C(N)SCCN(CCSC(N)=NCC=C)C(N)=O | 10.7
COc1cccc(NC(=O)CC(=O)N2N=C(C)C(N=Nc3ccc(S(=O)(=O)c4ccc(N=NC5C(=O)N(C(=O)CC(=O)Nc6cccc(OC)c6)N=C5C)cc4)cc3)C2=O)c1 (stereo not drawn) | 15.8
Cn1c(-c2ccccc2)nc(-c2ccccc2)[n+]1[O-] | -0.55
Cc1cccc(O)c1C(=O)O | -12
COc1cc(OC)c(NC(=O)NC(C)(C)C)cc1Cl | 9.4
CCOC(=O)c1nc2ccc(C(F)(F)F)cc2nc1NCc1ccc(F)cc1 | 7.6
CN(C)CCCNC=O | -10.9
Nc1nc(N)c2nc(CNc3ccc(C(=O)NC(CCCNC(=O)c4ccccc4C(=O)O)C(=O)O)cc3)cnc2n1 (stereo not drawn) | 30.4
